CYP2C9 inh: blockers of cytochrome P450 2C9 activity – biochemical, luminescence, ADME assay, primary screen; 96,000 tested, 20% active; inhibition, % at 5 µM; CYP2C9 Supersomes, luciferin-H conversion; P11712; AID 777, 2007;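 active = blocking of liver enzyme CYP2C9 beyond about 50% at 5 µM, limit read from the data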
Target sequence (P11712 whole entry, looked up): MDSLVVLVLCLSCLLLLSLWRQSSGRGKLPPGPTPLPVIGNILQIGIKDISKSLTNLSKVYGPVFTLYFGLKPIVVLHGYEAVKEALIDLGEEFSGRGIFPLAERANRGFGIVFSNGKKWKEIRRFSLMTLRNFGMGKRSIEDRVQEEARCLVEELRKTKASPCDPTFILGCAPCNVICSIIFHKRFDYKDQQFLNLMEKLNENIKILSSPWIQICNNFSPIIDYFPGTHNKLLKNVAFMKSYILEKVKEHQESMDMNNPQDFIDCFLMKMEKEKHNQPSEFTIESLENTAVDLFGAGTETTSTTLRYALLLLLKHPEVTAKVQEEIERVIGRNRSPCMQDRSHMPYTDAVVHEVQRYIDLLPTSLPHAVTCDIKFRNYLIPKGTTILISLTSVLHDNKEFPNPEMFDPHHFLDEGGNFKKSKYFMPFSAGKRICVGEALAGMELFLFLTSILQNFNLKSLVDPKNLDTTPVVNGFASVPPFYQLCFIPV
CYP2C19 act: human CYP2C19 activators, primary screen, biochemical, luminescence; AID 1025, 2008; activation factor at 5 µM; recombinant CYP2C19, luciferin-H EGE luminescence; hits give high values; 0 = fully inhibited enzyme, 1 = untreated enzyme; 96,000 tested, under 10 active;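 active = activation factor of at least 2 at 5 µM in the primary screen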;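 note: 0 = wells with 2.5 mM tranylcypromine and 1 = vehicle-only wells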
CYP2C9 act: human CYP2C9 activators, primary screen, biochemical, luminescence. Cytochrome P450 2C9 (Homo sapiens), P11712. recombinant CYP2C9, luciferin-H conversion; hits give high values; factor 1 = untreated enzyme, 0 = blocked. activation factor at 5 µM. 96,000 tested, 1.4% active;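 active = activation factor of 2 or more for CYP2C9 at a 5 µM dose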;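 note: 0 = sulfaphenazole-blocked wells and 1 = vehicle-only wells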
CYP2C19 inh: blockers of cytochrome P450 2C19 activity – biochemical, luminescence, ADME assay, primary screen | P33261 | CYP2C19 Supersomes, luciferin-H EGE luminescence, 30 min | inhibition, % at 5 µM | 96,000 tested, 21% active;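 active = CYP2C19 inhibition above a set limit at 5 µM in the primary screen, cut at about 50% in these data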;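 note: plate controls were negative control wells for no effect and 2.5 mM tranylcypromine positive control for full effect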
PLAP act: PLAP enzyme activators, biochemical, luminescence, HTS. Alkaline phosphatase, placental type (Homo sapiens), P05187. purified PLAP enzyme, luminescent substrate read-out; hits give high values. activation fold at 20 µM. 96,000 tested, 1.2% active; in the data active = activation fold above about 2
* = called active by the depositor; x = not tested or not shown. This is a sample that favours compounds with a hit; in the whole collection about 31% have one here.

SMILES	CYP2C9 inh	CYP2C19 act	CYP2C9 act	CYP2C19 inh	PLAP act
Cc1cc(=O)oc2cc(OCC(=O)N3CCCC(C)C3)ccc12 (configuration not stated)	-43.3	0.7	1.4	28.9	1
COc1ccc(/C=N/NC(=O)c2cccc([N+](=O)[O-])c2)cc1OS(=O)(=O)c1ccccc1	9.6	0.8	0.9	24.0	0.9
Cc1n[nH]c(C)c1S(=O)(=O)N1CCN(C2CCCCC2)CC1	28.5	1	0.7	0.6	1.7
N#C[C@H]1[C@H](c2ccccc2)[C@](C#N)(C(=O)c2ccccc2)[C@@H]2C=Cc3ccccc3N21	32.7	0.8	0.7	20.1	1.1
Cc1cc(S(=O)(=O)N(Cc2ccc(F)cc2)CC2CCCO2)ccc1-n1cnnn1 (configuration not stated)	13.3	0.4	0.9	56.3*	1.5
Cc1cc(C)n(-c2ncnc3sc4c(c23)CCCC4)n1	13.3	0.4	0.9	56.8*	1.2
Cn1c(SCc2cccc(Cl)c2)nc(C(F)(F)F)cc1=O	10.9	0.7	0.9	25.7	1.1
Cc1ccccc1C(=O)c1cccn1CC(=O)NCC1CCCO1 (configuration not stated)	4.2	0.9	1	9.7	1.1
CCOC(=O)c1cc(C(=O)OCC)c2cc(Br)ccc2n1	63.9*	0.5	0.4	46.9	1.1
C=Cn1nc(C)c2ccccc2c1=O	-15.2	1.1	1.2	-6.7	0.9
Cc1cccc(NC(=O)Cn2c(C)c(C#N)c3ccccc32)c1C	86.7*	0.1	0.1	87.3*	1.6
C/C(CC(C)(C)C1CCCCC1)=N\NC(N)=S	34.6	0.1	0.7	93.1*	0.8
Cc1ccc(NC(=O)CCC(=O)NCCO)cc1	-8.6	0.9	1.1	11.5	0.7
O=C(Nc1ccc2c(c1)OCO2)c1ccc2nc[nH]c2c1	56.5*	0.2	0.4	80.4*	2*
O=C(Cc1coc(-c2ccc(F)cc2)n1)N1CCOCC1	51.8*	0.5	0.5	50.5*	1.2
CC(C)CN(C(=O)c1ccc(=O)n(C)n1)c1nc2ccccc2s1	83.5*	0.1	0.2	89.8*	1.5
Cc1ccc(S(=O)(=O)NCc2ccc(C(=O)NCCCN3CCN(C)CC3)cc2)cc1	3.8	1	1	-2.2	1.1
CCOC(=O)c1c(C)oc2ccc(OCC(=O)C(C)(C)C)cc12	71.6*	0.3	0.3	65.4*	1.1
CNc1cc(N2CCCCCC2)ccc1[N+](=O)[O-]	46.8	0.5	0.5	51.1*	0.8
O=[N+]([O-])c1ccc(Oc2cccc(Br)c2)c2ccncc12	16.0	0.4	0.8	58.5*	0.7
CCn1ncc(C2=NOC(C(=O)NCCc3ccccc3)C2)c1C (configuration not stated)	-4.3	1	1	-0.1	0.7
Cc1ccc(NC(=O)C(=O)NCc2ccc(/C=C(/C#N)C(=O)NCc3cccnc3)o2)cc1	58.4*	0.9	0.4	12.1	0.8
COC(=O)CCN(C(=O)c1ccc(OC(C)=O)cc1)c1ccccn1	-13.4	1.2	1.1	-16.3	0.9
Cc1ccc2c(c1)N(CCCC(=O)NCCC1=CCCCC1)C(=O)CO2	57.9*	0.4	0.4	59.1*	1.1
COc1ccccc1C(=O)NC(C)C(c1cccs1)N1CCOCC1 (configuration not stated)	24.4	0.5	0.8	50.7*	0.8
COc1ccc(S(=O)(=O)N(Cc2ccccc2)Cc2nc3ccccc3c(=O)[nH]2)cc1	48.7	0.4	0.5	55.1*	0.9
